Compound activity from PubChem.
Shown are actives, neighbours in structure and some others; about 19% of the full set was active somewhere.
DT40 TDP1 no CPT: qHTS for Inhibitors of human tyrosyl-DNA phosphodiesterase 1 (TDP1): qHTS in cells in absence of CPT; Potency, µM (top dose mostly 46.2 µM), inactives show at the top dose activity change, negative = growth inhibition, hits mostly inhibitors; 420,000 tested, 15% active; DT40 Tdp1-/- hTDP1 cells, no CPT, ATP luminescence, 48 h; also: potency is read from the fitted curve at half-maximal effect; % is scaled to controls: 0 for no effect and ±100 for the full control effect; nearly all actives have a fitted effect of over 55% in size
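Seeded 400 DT40-hTDP1 cells/well (vehicle DMSO, no 20 nM CPT); pinned compounds; ≥48 hr at 37 °C; CellTiter-Glo luminescence as viability measure.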
HepG2 tox: HepG2 cytotoxicity, counter-screen for TGF-b inhibitors | Potency, µM (doses to about 46.1 µM), for the others: top-dose activity change, negative = cytotoxicity, most hits filed as cytotoxic | 410,000 tested, 0.76% active | AID 588856 | HepG2 CAGA-GFP viability, ATP luminescence, 18 h; also: potency is read from the fitted curve at half-maximal effect
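CellTiter-Glo luminescence gave cytotoxicity after 18 hours at 37 degrees C. The cells were HepG2 CAGA-GFP in 1% FBS DMEM, stimulated with 500 pg/mL TGF-beta after compound addition. %Activity was normalised to no-cell wells (complete cell-killing) and DMSO (no toxicity), and curves were fitted and classified.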
TDP1 cell CPT: growth inhibition of DT40 Tdp1-/-;hTDP1 cells with camptothecin (screen for TDP1 inhibitors); chicken DT40 Tdp1-/-;hTDP1 cells + 20 nM CPT, ATP luminescence, 48 h; Potency, µM (doses to about 46.2 µM), without a hit: at the top dose activity change, negative = growth inhibition, usual class: inhibitors; 420,000 tested, 12% active; AID 686979; also: potency is read from the fitted curve at half-maximal effect; % is scaled to controls: 0 for no effect and ±100 for the full control effect; nearly all actives have a fitted effect of over 55% in size
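Chicken DT40 Tdp1-/- cells complemented with human TDP1, 400 cells/well, exposed to compounds plus 20 nM camptothecin for at least 48 h at 37 C; viability read as ATP content by CellTiter-Glo luminescence.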
IL1B secr inh: inflammasome signaling inhibition, IL-1 beta readout | AID 743279 | 360,000 tested, 4.7% active | activity change, % at 57.5 µM | THP-1 LPS/ATP IL-1B secretion, AlphaLISA, 16 h; active compounds read low; in the data active = activity change below about -50%; inconclusive = mostly about -30% to -49%; also: % is scaled to controls: 0 for no effect and ±100 for the full control effect
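Secreted IL-1B measured by AlphaLISA bead assay after 16 h compound exposure of THP-1 cells; compounds (final up to 57.5 uM) added 1 h before LPS (250 ng/mL) and ATP (1.25 mM) stimulation; lower signal means less secretion.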
TDP1 block: TDP1 (human) enzyme inhibition; recombinant TDP1, AlphaScreen DNA substrate cleavage; Potency, µM (top dose mostly 130 µM), inactives show at the top dose activity change, negative = inhibition, hits mostly inhibitors; 350,000 tested, 0.28% active; AID 485290; also: potency is read from the fitted curve at half-maximal effect; % is scaled to controls: 0 for no effect and ±100 for the full control effect; nearly all actives have a fitted effect of over 40% in size
Target sequence (Q9NUW8 whole entry, looked up): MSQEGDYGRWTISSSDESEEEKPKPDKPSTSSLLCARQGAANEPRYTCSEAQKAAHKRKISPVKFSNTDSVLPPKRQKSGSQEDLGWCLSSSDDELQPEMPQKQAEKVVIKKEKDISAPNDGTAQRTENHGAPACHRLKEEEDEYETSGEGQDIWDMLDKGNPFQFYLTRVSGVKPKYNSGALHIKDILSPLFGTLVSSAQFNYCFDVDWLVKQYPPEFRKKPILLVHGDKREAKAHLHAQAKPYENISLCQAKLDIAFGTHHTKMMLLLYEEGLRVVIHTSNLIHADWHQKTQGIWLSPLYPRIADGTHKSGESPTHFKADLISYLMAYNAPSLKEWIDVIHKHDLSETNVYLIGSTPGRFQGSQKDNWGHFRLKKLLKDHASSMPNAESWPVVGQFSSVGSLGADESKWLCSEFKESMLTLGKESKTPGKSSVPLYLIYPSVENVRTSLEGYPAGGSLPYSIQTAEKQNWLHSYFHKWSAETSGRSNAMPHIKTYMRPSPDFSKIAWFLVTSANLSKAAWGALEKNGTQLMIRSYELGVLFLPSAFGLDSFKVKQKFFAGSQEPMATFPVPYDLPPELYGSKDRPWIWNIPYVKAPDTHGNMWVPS
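E. coli-derived human Tdp1, 1 nM final. Cpd preinc 15 min RT; substrate 15 nM final, 5 min RT; AS bead mix 10 ug/ml final, 10 min RT. Signal loss = tyrosine-FITC cleavage. No-enzyme wells = max signal.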
TGFb SMAD3 inh: TGF-b pathway inhibition. HepG2 CAGA-GFP TGF-b/SMAD3 reporter, GFP fluorescence, 18 h; TGF-beta stimulated, 500 pg/mL final. Potency, µM (top dose mostly 46.1 µM), for inactives: at the top dose activity, negative = inhibition, hits mostly inhibitors. 410,000 tested, 1.2% active. AID 588855; also: potency is read from the fitted curve at half-maximal effect; % is scaled to controls: 0 for no effect and ±100 for the full control effect; nearly all actives have a fitted effect of over 65% in size
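Per well, imaged GFP fluorescence of HEPG2 CAGA-GFP cells gives the signal; cells get compound, then TGF-beta (500 pg/mL final), 18 h at 37 degrees C; %Activity versus -TGF-beta and +DMSO controls.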
Numbers without * were called inactive; ? = inconclusive; nt = no result given; [ ] = another dose, or the depositor's remark. Unless noted, calls follow the shape of the dose curve; as a rule, active = well fitted curve in the direction sought with a large enough effect; inconclusive = small, poorly fitted or top-dose-only effect, or another doubt; inactive = no such curve, though single readings can be large; an effect the other way counts as inactive or inconclusive.

SMILES	DT40 TDP1 no CPT	HepG2 tox	TDP1 cell CPT	IL1B secr inh	TDP1 block	TGFb SMAD3 inh
Cc1c(NC(=O)c2ccc(S(=O)(=O)N(C)C)cc2)cccc1-n1cnnn1	?	-12.1%	-29.2%	-3.4	0.4%	2.6%
CCCc1cc(=O)oc2c(C)c(OCC(=O)N3C[C@H]4C[C@@H](C3)c3cccc(=O)n3C4)ccc12	-1.9%	5.9%	30.3%	3.8	nt	5.1%
COC(=O)C(N)Cc1ccc(O)c(O)c1 (centres undefined)	-10.4%	-15.2%	-15.9%	76.1	?	-5.7%
Clc1ccc(-c2csc(Nc3cccnc3)n2)cc1	-22.1%	-21.3%	-2.5%	-79.6*	nt	2.8%
Fc1ccc(Nc2nc(N3CCOCC3)nc(N3CCOCC3)n2)cc1Cl	-21.4%	-18.1%	?	-26.6	-0.2%	-2.1%
Cn1cccc1/C=C1\Cc2ccccc2C1=O	-17.4%	-39.6%	-2.6%	14.7	4.9%	-36.0%
Cc1csc(NC(=O)c2cc3c(s2)-c2ccccc2OC3)n1	-29.4%	-43.0%	-13.0%	32.5	2.6%	?
CC(Oc1ccccc1)C(=O)Nc1ccc(C(N)=O)cc1 (centres undefined)	-8.9%	1.0%	-9.8%	10.6	5.5%	-1.3%
CCN=C(NCC)SC1CC(=O)N(c2ccccc2)C1=O (centres undefined)	-0.9%	1.9%	-2.7%	28.2	-2.1%	-3.9%
COc1cccc(/C(C#N)=C/c2c(-c3ccc(Cl)cc3)nc3c(C)cccn23)c1	18.4µM*	-3.6%	20.6µM*	-65.4*	8.2%	-7.7%
CCCc1cc(=O)oc2c3c(cc(OCC(=O)N[C@@H](C)C(=O)O)c12)OC(C)(C)CC3	4.1%	-19.1%	1.8%	7.7	nt	-0.9%
COc1ccc(C2=NC(C)(C)N(CC(=O)Nc3ccc(F)c(F)c3)C2=O)cc1	?	-14.7%	?	nt	5.1%	nt
CCN(CC)S(=O)(=O)c1ccc2oc(C(=O)NC3CC3)c(C)c2c1	10.3µM*	0.5%	-21.7%	24.3	nt	-2.3%
Cc1ccccc1S(=O)(=O)Cc1ccc(C(=O)NCCN(Cc2ccccc2)C(C)C)o1	16.4µM*	-4.2%	?	-4.8	4.1%	-0.2%
Cc1cc(C(=O)NC2CCCCC2C)c2ccccc2n1 (centres undefined)	-6.4%	6.6%	-14.6%	37.2	-2.6%	6.2%
O=C(Nc1csc([N+](=O)[O-])c1)Nc1c(Cl)cccc1Cl	16.4µM*	-18.9%	?	-9.8	nt	-17.6%
O=C(Cn1c(NCCO)nc2ccccc21)Nc1ccc2c(c1)OCCCO2	-11.5%	5.9%	-3.3%	2.1	-5.7%	3.5%
CC1CCC(NC(=O)c2ccc(CS(=O)(=O)c3c(Cl)cccc3Cl)o2)CC1 (centres undefined)	?	-18.9%	14.6µM*	nt	6.9%	?
CCOC(=O)c1c(C)[nH]c(C(=O)OCC(=O)NCc2ccc(C)cc2)c1C	?	-27.5%	?	0.2	0.5%	-12.2%
CCC(=O)NC(c1ccc(C)cc1)c1ccc2cccnc2c1O (centres undefined)	4.61µM*	-8.5%	4.11µM*	141.7	0.3%	?
CC(C)CC1Nc2ncnc(N3CCCCC3)c2N(Cc2ccc(Br)cc2)C1=O (centres undefined)	16.4µM*	-3.2%	?	-4.9	0.9%	?
COC(=O)C=CC(=NNc1ccccc1)c1ccccc1	?	-7.2%	-27.3%	-0.2	nt	?
Cc1cnc(C(=O)N(CC(C)C)c2c(N)n(CC(C)C)c(=O)[nH]c2=O)cn1	-8.5%	-1.3%	-2.4%	12.3	2.6%	0.7%
CCOc1ccc(NC(=O)CN2CCN(CC(=O)Nc3ccc(Cl)c(C(F)(F)F)c3)CC2)cc1	9.2µM*	12.6µM*	11.6µM*	-59.0*	1.8%	?
COc1ccc(CNC(=O)OC23CN(C(=O)OC(C)C)N(C(=O)OC(C)C)CC2(O)CN(S(=O)(=O)c2ccc(C)cc2)C3)cc1OC (centres undefined)	?	-9.6%	?	-5.8	nt	-28.8%
SMILES	DT40 TDP1 no CPT	HepG2 tox	TDP1 cell CPT	IL1B secr inh	TDP1 block	TGFb SMAD3 inh
O=C(NCc1cccs1)C1CCN(C(=O)N2CCOc3ccc(Cl)cc32)CC1	?	-27.0%	?	nt	7.8%	?
CCCCCCCCN1C(=O)[C@H](CC(=O)NCc2cccc(C(F)(F)F)c2)C[C@@]2(C(=O)OC)CC(C)(C)CC=C12	10.3µM*	nt	11.6µM*	-22.1	nt	nt
Cc1cccc(C)c1NC(=O)CN(C)C(=O)c1ccc2c(=O)n3c(nc2c1)CCC3	-11.6%	-21.2%	4.1%	-12.7	0.5%	7.8%
C[C@@H]1CCCCO[C@H](CN(C)Cc2ccc(Cl)c(Cl)c2)[C@@H](C)CN([C@H](C)CO)C(=O)c2cc(N(C)C)ccc2O1	23.1µM*	-19.1%	18.4µM*	?	nt	?
CNc1nc(-c2cccc(C(=O)N(C)C)c2)cn2ccnc12	-5.0%	-2.0%	-3.7%	0.0	nt	1.9%
O=C(O)c1ccccc1C(=O)N1CCN(c2ccccc2)CC1	-20.5%	8.8%	3.7%	0.0	2.0%	?
O=C1CCCc2ccccc2N1Cc1cccc(F)c1	11.6µM*	-0.2%	14.6µM*	24.7	5.4%	-1.0%
CCN(CC)CCCNC(=O)c1cc(-c2ccc(Cl)cc2)on1	23.1µM*	-34.6%	?	-17.8	1.9%	42.5%
O=C(O[C@H]1[C@H](Cc2ccccc2)NS(=O)(=O)[C@H]2CC3C=C[C@]12O3)c1ccc(Br)cc1	?	40.1%	?	nt	nt	-19.7%
CCN(CC)S(=O)(=O)c1ccc2oc(C(=O)Nc3cc(C)ccc3OC)c(C)c2c1	?	-12.6%	?	nt	5.2%	-18.5%
Cc1ccc(OCCn2cc(/C=C(\C#N)C(=O)NCC3CCCO3)c3ccccc32)cc1 (centres undefined)	10.3µM*	-0.1%	13µM*	-13.5	0.0%	-7.0%
CCN(c1cccc(C)c1)S(=O)(=O)c1ccc(-c2cc(C)no2)s1	2.59µM*	-13.5%	2.91µM*	30.0	-6.1%	?
COc1ccc2c(c1OC)c(=O)n1c3ccc(OC(C)C(=O)NCCN4CCOCC4)cc3c3ccnc2c31 (centres undefined)	23.1µM*	-23.7%	16.4µM*	?	nt	24.7%
COc1ccc(C(C)=O)cc1CSc1nc(NCc2ccccc2)c2ccccc2n1	23.1µM*	-4.6%	?	nt	8.3%	?
O=C(NCc1ccco1)c1ccc2c(=O)n(Cc3ccco3)c(SCC(=O)N3CCCC3)nc2c1	?	-27.9%	25.9µM*	-13.4	35.5µM*	-12.9%
O=C(CSc1nc(=O)n(Cc2ccccn2)c2c1CCC2)Nc1cccc(Cl)c1	?	2.9%	?	nt	2.6%	?
